High-throughput results (PubChem)
12-LOX inh – blocks human arachidonate 12S-lipoxygenase | P18054 | purified 12hLO, xylenol orange hydroperoxide absorbance | Potency, µM (highest dose often 108 µM), for inactives: top-dose activity change, negative = inhibition, usual class: inhibitors | 580,000 tested, 1.1% active | AID 1671190; also: potency is read from the fitted curve at half-maximal effect
Target sequence (P18054 whole entry, looked up): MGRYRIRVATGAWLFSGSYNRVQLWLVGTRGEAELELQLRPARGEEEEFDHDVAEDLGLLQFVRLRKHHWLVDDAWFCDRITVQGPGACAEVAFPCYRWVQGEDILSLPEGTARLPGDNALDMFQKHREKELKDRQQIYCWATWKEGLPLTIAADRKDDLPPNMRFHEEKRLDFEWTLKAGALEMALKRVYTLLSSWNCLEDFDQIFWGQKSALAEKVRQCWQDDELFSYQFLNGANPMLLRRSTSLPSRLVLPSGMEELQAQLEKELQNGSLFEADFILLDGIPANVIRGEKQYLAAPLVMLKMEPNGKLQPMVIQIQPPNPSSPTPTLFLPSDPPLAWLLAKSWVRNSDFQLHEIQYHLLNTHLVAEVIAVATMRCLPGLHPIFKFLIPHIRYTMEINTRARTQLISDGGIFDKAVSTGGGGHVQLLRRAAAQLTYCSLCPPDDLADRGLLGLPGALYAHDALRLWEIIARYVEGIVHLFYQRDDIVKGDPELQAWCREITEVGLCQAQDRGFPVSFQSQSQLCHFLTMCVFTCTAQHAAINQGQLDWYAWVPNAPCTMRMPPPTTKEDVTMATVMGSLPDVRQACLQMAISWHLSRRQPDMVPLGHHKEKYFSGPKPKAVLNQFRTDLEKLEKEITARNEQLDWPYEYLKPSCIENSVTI
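Hydroperoxide product was detected by ferrous iron/xylenol orange as the 573 to 405 nm absorbance ratio. Arachidonic acid at 40 uM (final) was turned over for 30 min at room temperature by 150 nM human 12hLO, pH 7.0 Hepes buffer, after 15 min compound preincubation.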
HT1080 IDH1KD tx – toxicity to HT-1080 IDH1 knockdown cells (counter line) | 360,000 tested, 2% active | Potency, µM (series often up to 46.1 µM), for inactives: at the highest dose activity, negative = toxicity, actives largely listed as cytotoxic | HT-1080 IDH1 knockdown viability, ATP luminescence, 48 h | AID 686971;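 also: potency is read from the fitted curve at half-maximal effect; 0% = DMSO wells and -100% = cell-free medium wells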
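HT-1080-IDH1KD cells (IDH1 knocked down), 750/well in RPMI with 5% FBS, treated with compound 48 h at 37 degrees C. Viability by CellTiter-Glo luminescence, normalised to DMSO and no-cell wells; concentration-response curves classed.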
TDP1 cell noCPT – qHTS for Inhibitors of human tyrosyl-DNA phosphodiesterase 1 (TDP1): qHTS in cells in absence of CPT. 420,000 tested, 15% active. DT40 Tdp1-/- hTDP1 cells, no CPT, ATP luminescence, 48 h. Potency, µM (doses to about 46.2 µM), for inactives: at the top dose activity change, negative = growth inhibition, hits mostly inhibitors; also: potency is read from the fitted curve at half-maximal effect; nearly all actives have a fitted effect of over 55% in size
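Cells were dispensed at 400 per well, compounds added by pin tool, plates incubated ≥48 hr at 37 °C, then CellTiter-Glo added for 30 min at room temperature before luminescence reading. Line: DT40 Tdp1-/- complemented with hTDP1; camptothecin omitted.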
HT1080-NT tox – kills 2HG-producing HT-1080-NT fibrosarcoma cells; Potency, µM (doses to about 46.1 µM), inactives show at the highest dose activity, negative = less viability, most hits filed as cytotoxic; AID 686970; 360,000 tested, 1.6% active; HT-1080-NT fibrosarcoma viability, CellTiter-Glo ATP luminescence, 48 h;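 also: NT is the 2HG producing partner of a matched IDH1 knockdown line; potency is read from the fitted curve at half-maximal effect; 0% = DMSO-treated cells and -100% = media-only wells without cells; nearly all actives have a fitted effect of over 55% in size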
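Toxicity toward the 2HG-producing NT line was scored as %Activity, normalised to DMSO and no-cell wells, from CellTiter-Glo luminescence after 48 hours' treatment.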
DT40 TDP1 CPT – growth inhibition of DT40 Tdp1-/-;hTDP1 cells with camptothecin (screen for TDP1 inhibitors); 420,000 tested, 12% active; chicken DT40 Tdp1-/-;hTDP1 cells + 20 nM CPT, ATP luminescence, 48 h; Potency, µM (top dose mostly 46.2 µM), for the others: at the top dose activity change, negative = growth inhibition, actives largely listed as inhibitors; also: potency is read from the fitted curve at half-maximal effect; nearly all actives have a fitted effect of over 55% in size
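Chicken DT40 Tdp1-/- cells stably complemented with human TDP1 were seeded at 400 cells/well in medium containing 20 nM camptothecin, exposed to pin-transferred compounds, and grown at 37 °C for at least 48 hr. Viability was read as ATP luminescence.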
IL1B secr inh – blocks inflammasome-driven IL-1 beta release | 360,000 tested, 4.7% active | THP-1 LPS/ATP IL-1B secretion, AlphaLISA, 16 h; hits give low values | AID 743279 | activity change, % at 57.5 µM; in the data active = activity change below about -50%; inconclusive = mostly about -30% to -49%
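Secreted IL-1B measured by AlphaLISA bead assay after 16 h compound exposure of THP-1 cells; compounds (final up to 57.5 uM) added 1 h before LPS (250 ng/mL) and ATP (1.25 mM) stimulation; lower signal means less secretion.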
Active calls of the source: *; ? = inconclusive; · = no result given; [ ] = another dose, or the depositor's remark. The full list was thinned out, with hits kept by preference. Unless noted, calls follow the shape of the dose curve; as a rule, active = well fitted curve in the direction sought with a large enough effect; inconclusive = small, poorly fitted or top-dose-only effect, or another doubt; inactive = no such curve, though single readings can be large; an effect the other way counts as inactive or inconclusive. Unless noted, % is scaled to controls: 0 for no effect and ±100 for the full control effect.

SMILES	12-LOX inh	HT1080 IDH1KD tx	TDP1 cell noCPT	HT1080-NT tox	DT40 TDP1 CPT	IL1B secr inh
CC1CCCN(C(=O)CSc2c3c(nc4cc(Cl)ccc24)CCCC3)C1 (stereo not drawn)	-5%	·	12µM*	·	21µM*	·
CC(=O)OC1(C(C)=O)CCC2C3CC(C(F)(F)F)C4=CC(=O)CCC4(C)C3CCC21C (stereo not drawn)	3%	21µM*	13µM*	18µM*	?	-94*
Cc1ccc(-c2cc(NC=O)c3ncc(-c4cccc(C(=O)N(C)C)c4)n3c2)cc1	-27%	?	?	?	?	-14
O=C(Nc1cccc2[nH]ccc12)C(=O)NC1CCCC1	5%	·	·	·	·	·
CC(C)c1ccccc1Cc1cc(C(=O)Nc2ccc(S(=O)(=O)c3ccccc3C(C)(C)C)cc2)c(O)c(O)c1O	9.7µM*	·	·	·	·	·
Cc1ccc2c(C)c(CCC(=O)Nc3ccccc3Cl)c(=O)oc2c1	9%	·	·	·	·	·
Cc1ccc(CNC(=O)c2ccc3c(c2)CNCCO3)cc1	-15%	·	·	·	·	·
COC(=O)c1ccc(N2NC(=O)/C(=C/c3cc(OC)c(OC)c(OC)c3)C2=O)cc1	?	-8%	2%	4%	-14%	9
CCOC(=O)c1cc(S(=O)(=O)N2CCc3ccccc32)cn1C	-15%	0%	2.3µM*	0%	?	9
CCOC(=O)c1c(C)c(-c2ccccc2)n(CC(=O)Nc2ccc(OC)cc2OC)c1C	-1%	·	·	·	·	·
Cc1ccc(Nc2cc(C)nc3nc(Cc4ccc(Cl)cc4)nn23)cc1	-2%	·	15µM*	·	18µM*	·
COC(CNC(=O)Cc1c(C)nc2cc(-c3ccccc3)nn2c1C)OC	22%	·	·	·	·	·
NS(=O)(=O)c1ccc(NC(=O)COc2ccc(C(=O)c3ccc(F)cc3)cc2)cc1	-5%	-19%	12µM*	-12%	?	?
O=C(CC(c1ccccc1)c1cccc(Cl)c1)NC1CCC(O)CC1 (stereo not drawn)	5%	·	·	·	·	·
CSc1ccccc1NC(=O)CC(C)(C)CC(=O)O	-45%	·	·	·	·	·
c1ccc(Nc2nc3ccccc3n3cnnc23)cc1	-11%	3%	-25%	4%	-26%	34
CCN1CCN(Cc2ccc(NC(=O)c3cc(NC(=O)c4ccno4)cc(OC)c3)cc2C(F)(F)F)CC1	?	-21%	23µM*	-23%	?	?
COc1ccc(/C=N/NC(=O)c2cc3cc(OC)c(OC)cc3[nH]2)cc1	7%	8%	-24%	-1%	?	-51*
O=S(=O)(c1cccc2c(Cl)cccc12)N1CCCNCC1	?	·	5.8µM*	·	9.2µM*	·
CC(C)CCNC(=O)c1cnc2n1CCN(Cc1ccc3c(c1)CCO3)CC2	-2%[176 µM]	·	·	·	·	·
Cc1noc([C@@H]2CC(F)(F)CN2S(=O)(=O)c2ccccc2)n1	2%	·	·	·	·	·
COc1cccc(-c2cc(C(=O)NCCCN3CCOCC3)c3ccccc3n2)c1	-20%	·	·	·	·	·
FC(F)(F)c1ccc(/C=N/NC(=S)NC2CCCCC2)cc1	-9%	-26%	5.8µM*	-19%	?	2
CCn1nc(C(=O)N(C)CCOc2ccc(C)cc2)c2ccccc2c1=O	-18%	·	·	·	·	·
Cc1ccc(CN2C(=O)N/C(=C\c3cccn3-c3cccc(C(=O)O)c3)C2=O)cc1	?	-7%	7.3µM*	-1%	8.2µM*	38
SMILES	12-LOX inh	HT1080 IDH1KD tx	TDP1 cell noCPT	HT1080-NT tox	DT40 TDP1 CPT	IL1B secr inh
O=C(Nc1nnc(Cc2c[nH]c3ccccc23)s1)C1CCCCC1	24%	·	·	·	·	·
Cn1ncc2c(Nc3ccccc3Cl)nc(Cl)nc21	12%	-14%	-20%	-11%	-2%	54
CC(C)c1ccc(NS(=O)(=O)c2ccc3c(c2)oc(=O)n3C)cc1	30%	1%	?	-4%	18µM*	16
CN1/C(=C/C=C(/C#N)C(N)=O)C(C)(C)c2ccccc21	-30%	5.8µM*	3.3µM*	5.8µM*	2.6µM*	-7
CC(C)(C)OC(=O)N1CCC(c2c(C(=O)NCCN3CCCC3)cnn2-c2ccc(Cl)cc2)CC1	-13%	·	23µM*	·	?	·
CCC(C)NC(=O)N1CC(n2cc(C(=O)NCc3ccncc3)nn2)C1 (stereo not drawn)	20%	·	·	·	·	·
Cc1cc(C)cc(C(=O)N2CCN(Cc3nc(N)c4ccccc4n3)CC2)c1	8%	·	·	·	·	·
Cc1cc(C)c2nc(SCC(=O)NCC3CCCO3)c(C#N)cc2c1 (stereo not drawn)	-16%	19%	-9%	20%	8%	-51*
COc1ccccc1NC(=O)Cn1nc2n(c1=O)CCCCC2	29%	·	·	·	·	·
COc1ccccc1Nc1c2c(nc3ccc(NC(=O)c4ccc(OC)c(OC)c4)cc13)CCCC2	?	·	15µM*	·	23µM*	·
CCNC(=O)NC(=O)COc1ccc2ccc(=O)oc2c1	-27%	·	·	·	·	·
O=C(COC(=O)c1cc(C2CC2)nn1-c1ccccc1)Nc1ccccc1	-21%	·	·	·	·	·
Cc1cccc(NC(=O)c2cn(-c3ccccc3)nc2-c2ccccc2)c1C	-23%	·	21µM*	·	?	·
O=C(Nc1cccc(-c2ccc(N3CCCCC3)nn2)c1)c1ccco1	?	-15%	13µM*	0%	?	-9
